TDP1 cell CPT: qHTS for Inhibitors of human tyrosyl-DNA phosphodiesterase 1 (TDP1): qHTS in cells in presence of CPT; chicken DT40 Tdp1-/-;hTDP1 cells + 20 nM CPT, ATP luminescence, 48 h; AID 686979, 2013; 420,000 tested, 12% active; Potency, µM (highest dose often 46.2 µM), inactives show at the highest dose activity change, negative = growth inhibition, usual class: inhibitors; also: potency is read from the fitted curve at half-maximal effect; nearly all actives have a fitted effect of over 55% in size
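Chicken DT40 Tdp1-/- cells complemented with human TDP1, 400 cells/well, exposed to compounds plus 20 nM camptothecin for at least 48 h at 37 C; viability read as ATP content by CellTiter-Glo luminescence.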
TDP1 cell noCPT: qHTS for Inhibitors of human tyrosyl-DNA phosphodiesterase 1 (TDP1): qHTS in cells in absence of CPT. DT40 Tdp1-/- hTDP1 cells, no CPT, ATP luminescence, 48 h. Potency, µM (top dose mostly 46.2 µM), for inactives: at the highest dose activity change, negative = growth inhibition, usual class: inhibitors. 420,000 tested, 15% active. AID 686978, 2013; also: potency is read from the fitted curve at half-maximal effect; nearly all actives have a fitted effect of over 55% in size
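Camptothecin absent (DMSO only). Human TDP1-complemented DT40 knockout cells, 400 cells/well, 37 °C for minimum 48 hr; ATP measured via CellTiter-Glo, 30 min dark incubation, luminescence.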
TDP1 block: qHTS Assay for Inhibitors of Tyrosyl-DNA Phosphodiesterase (TDP1); recombinant TDP1, AlphaScreen DNA substrate cleavage; Potency, µM (series often up to 130 µM), without a hit: at the highest dose activity change, negative = inhibition, actives largely listed as inhibitors; 350,000 tested, 0.28% active; also: potency is read from the fitted curve at half-maximal effect; nearly all actives have a fitted effect of over 40% in size
Target sequence (Q9NUW8 whole entry, looked up): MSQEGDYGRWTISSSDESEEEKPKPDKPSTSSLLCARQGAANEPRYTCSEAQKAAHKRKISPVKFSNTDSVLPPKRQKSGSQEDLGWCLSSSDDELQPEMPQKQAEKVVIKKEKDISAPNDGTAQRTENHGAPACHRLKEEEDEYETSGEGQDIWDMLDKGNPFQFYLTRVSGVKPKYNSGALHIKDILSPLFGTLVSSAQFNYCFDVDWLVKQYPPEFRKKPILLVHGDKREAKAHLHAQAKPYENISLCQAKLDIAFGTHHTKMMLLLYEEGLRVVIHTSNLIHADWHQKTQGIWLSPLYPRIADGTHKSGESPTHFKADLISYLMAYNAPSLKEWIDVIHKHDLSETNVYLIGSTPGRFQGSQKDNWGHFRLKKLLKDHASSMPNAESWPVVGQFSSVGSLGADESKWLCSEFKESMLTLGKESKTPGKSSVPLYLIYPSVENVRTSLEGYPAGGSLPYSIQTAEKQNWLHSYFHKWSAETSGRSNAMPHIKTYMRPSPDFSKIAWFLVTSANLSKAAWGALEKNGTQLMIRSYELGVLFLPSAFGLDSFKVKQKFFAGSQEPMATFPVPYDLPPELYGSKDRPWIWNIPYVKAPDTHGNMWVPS
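Here, a 5' biotin and 3' phosphotyrosine-FITC DNA oligonucleotide reports Tdp1 activity: intact substrate bridges AlphaScreen beads, while cleavage leaves a 3' phosphate and drops signal. All incubations at room temperature.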
IL1B secr inh: qHTS for Inhibitors of Inflammasome Signaling: IL-1-beta AlphaLISA Primary Screen | THP-1 LPS/ATP IL-1B secretion, AlphaLISA, 16 h; active compounds read low | activity change, % at 57.5 µM | 360,000 tested, 4.7% active | AID 743279, 2014; in the data active = activity change below about -50%; inconclusive = mostly about -30% to -49%
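THP-1 cells pretreated 1 hr with compounds (up to 57.5 uM final), then stimulated with LPS (250 ng/mL final) plus ATP (1.25 mM final); secreted IL-1B measured by AlphaLISA after 16 hr, decreased signal indicating inhibition.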
ELG1 repair inh: qHTS screen for small molecules that inhibit ELG1-dependent DNA repair in human embryonic kidney (HEK293T) cells expressing luciferase-tagged ELG1 | 330,000 tested, 2.3% active | AID 504467, 2011 | HEK293T ELG1-luciferase reporter, luminescence, 16 h; DNA damage induced by 5-fluorouridine | Potency, µM (highest dose often 46.1 µM), for inactives: at the top dose activity change, negative = inhibition, usual class: inhibitors; also: potency is read from the fitted curve at half-maximal effect; nearly all actives have a fitted effect of over 55% in size
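Overnight (16 hr) co-exposure of 2,000 cells/well to 5-fluorouridine and compound at 37 °C preceded detection. Luciferase was quantified via ONE-Glo luminescence; loss of signal denotes inhibition.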
Giardia killer: Small Molecules that selectively kill Giardia lamblia: qHTS; activity change, % at 7.66 µM, hits read low; 340,000 tested, 0.15% active; AID 540267, 2011; Giardia lamblia trophozoite viability; in the data active = activity change below about -80%; inconclusive = between about -30% and that limit;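 also: parasites exposed to compound for two days anaerobically before the ATP read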
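Trophozoite viability was measured as ATP-dependent luminescence, read 15-30 min after reagent addition. Before that, parasites at 100 cells/well were exposed to compounds for 48 h, anaerobically, at 37 deg C.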
Active calls of the source: *; ? = inconclusive; . = not tested or not shown; [ ] = another dose, or the depositor's remark. Hits are enriched below; roughly 19% of the tested compounds scored in any of these assays. Unless noted, calls follow the shape of the dose curve; as a rule, active = well fitted curve in the direction sought with a large enough effect; inconclusive = small, poorly fitted or top-dose-only effect, or another doubt; inactive = no such curve, though single readings can be large; an effect the other way counts as inactive or inconclusive. % is scaled to controls: 0 for no effect and ±100 for the full control effect.

SMILES	TDP1 cell CPT	TDP1 cell noCPT	TDP1 block	IL1B secr inh	ELG1 repair inh	Giardia killer
CC1(C(=O)NCc2ccccc2)Cc2c(-c3ccccc3)ccnc2O1 (configuration not stated)	?	4.11µM*	.	0.0	.	.
CCOC(=O)/C=C/C(=O)OCC(=O)N1CCN(C(=O)c2ccco2)CC1	7.31µM*	14.6µM*	-16.2%	0.0	-6.0%	-5.6
COc1ccc(C2=Nn3c(nnc3-c3ccc(OC)cc3)SC2)cc1	1.84µM*	1.03µM*	8.7%	2.4	0.0%	19.8
CN(C)CC[C@H](c1ccc(Br)cc1)c1ccccn1	.	.	3.9%[56.1 µM]	.	.	.
CCNC(=O)C1(C)CCN(Cc2csc(-c3ccccc3)n2)C1 (configuration not stated)	?	11.6µM*	.	-16.7	.	.
O=C(NNC(=S)Nc1ccc(Cl)cc1)c1ccccc1	-52.0%	?	3.5%	15.5	?	14.8
CC(C)(C)CNC(=O)C1(C)CCN1C(=O)Cc1ccc(-c2ccccc2)cc1 (configuration not stated)	23.1µM*	18.4µM*	.	2.6	.	.
O=C(N/N=C/c1cc(Cl)cc(Cl)c1O)c1ccncc1	6.51µM*	14.6µM*	11.0%	9.8	?	-11.7
C/C(=N\NC(=S)NC(C)C)c1ccc2c(c1)OCCO2	1.3µM*	6.51µM*	7.1%	-79.2*	-11.9%	-2.1
O=C(Nc1ccc(-n2cnnn2)cc1)C1CCCN1C(=O)Nc1ccc(Br)cc1 (configuration not stated)	2.3%	?	2.4%[0.0935 µM]	-57.7*	-13.8%	-16.1
Cc1ccc(S(=O)(=O)Nc2cccc(-c3ccc(N4CCC(C)CC4)nn3)c2)s1	?	?	0.6%	.	.	.
CN(CCc1ccccn1)S(=O)(=O)c1ccc(F)cc1	-9.7%	-20.7%	0.0%	15.3	16.9%	2.1
O=C(c1ccccc1F)N1CCN(c2ccc([N+](=O)[O-])c3cccnc23)CC1	-25.4%	?	6.0%	?	-11.4%	-25.6
Cn1sc(=O)n(Cc2ccccc2)c1=O	.	.	12.1%	.	.	.
CCc1ccccc1NC(=S)NCC1CCN(c2ccc(OC)cc2)C1 (configuration not stated)	?	20.6µM*	12.5%	-7.5	-24.0%	-12.0
CC[C@]12c3[nH]c4cc(-c5ccco5)ccc4c3CCN1C(=O)[C@@H](CC(=O)NCCCN(C)C)C[C@@H]2C(=O)N1CCN(C(=O)c2ccco2)CC1	-3.9%	-24.7%	.	11.2	5.1%	13.1
Cn1c(=O)[nH]c(=O)c2[nH]c(N(Cc3ccccc3)Cc3ccccc3)nc21	?	14.6µM*	3.2%	-14.3	?	-1.7
CC(=O)Nc1ccc(S(=O)(=O)NC2CC3CCC2C3)cc1 (configuration not stated)	?	-25.2%	.	7.9	?	-10.8
Cc1ccc(C)c(S(=O)(=O)c2cn(Cc3ccccc3)c3cc(N4CCCC4)c(F)cc3c2=O)c1	?	?	1.2%	.	.	.
COC(=O)c1ccccc1C(=O)N1CCc2c(cnc(C)c2CNC(=O)c2ccccc2F)C1	-4.7%[9.04 µM]	-5.9%	.	.	.	.
CC(=O)c1ccc(S(=O)(=O)N2CCC(C(=O)Nc3ncc(C)s3)CC2)cc1	-8.2%	-4.7%	0.8%	35.9	?	-0.2
CCc1cccc(NC(=O)COC(=O)/C=C/c2cccs2)c1	-6.3%	-14.2%	-13.2%	0.7	8.8%	12.4
Cc1ccc(Cn2c(=O)n(Cc3ccc(C(=O)NC4CCN(Cc5ccccc5)CC4)cc3)c(=O)c3ccccc32)cc1	6.5%	4.9%	6.4%	.	.	.
COc1ccc(/C=N/NC(=O)c2cccnc2)cc1CSc1nc2ccccc2s1	3.66µM*	2.91µM*	4.2%	6.7	7.31µM*	-10.0
CCn1c(SCC(=O)NNC(=O)c2ccc(C)cc2)nnc1C1CC1	-12.8%	-26.3%	0.7%	11.0	3.3%	-13.7
SMILES	TDP1 cell CPT	TDP1 cell noCPT	TDP1 block	IL1B secr inh	ELG1 repair inh	Giardia killer
COc1cccc(CNC(=O)N2CCc3c(sc4c3CCCC4)C2c2ccc(F)cc2)c1 (configuration not stated)	?	14.6µM*	1.2%	.	.	.
O=C(Nc1nc(-c2ccccc2)cs1)C1CCCCN1S(=O)(=O)c1ccc(Cl)cc1 (configuration not stated)	?	?	4.0%	32.7	?	9.9
C=CCn1c(CCCNC(=O)c2ccccc2OC)nc2ccccc21	?	?	0.5%	-21.9	10.2%	-2.1
Cc1c(C)c2cc3c(c(C)c2oc1=O)OCN(CCc1ccccc1)C3	13µM*	?	12.3%	.	.	.
O=C(COc1ccc(Cl)cc1)Nc1cccc(-c2ccc(N3CCOCC3)nn2)c1	?	?	.	-20.4	?	-12.7
CC(C)(C)OC(=O)N1CCc2onc(-c3ccc(Br)cc3)c2C1=O	-29.6%	?	.	36.0	.	.
O=C(NCC(c1ccc(F)cc1)N1CCOCC1)c1nn(-c2ccccc2)c(=O)c2ccccc12 (configuration not stated)	?	20.6µM*	0.0%	27.0	?	5.5
Cn1c(=O)[nH]c(=O)c2c1nc(N1CCN(c3cccc(Cl)c3)CC1)n2CCCc1ccccc1	.	.	3.3%	.	?	.
O=C(NCc1ccccc1)c1cc(C2CCCN(C(=O)CCCc3ccccc3)C2)on1 (configuration not stated)	14.6µM*	14.6µM*	.	-23.8	.	.
COc1ccc(-c2nn(-c3ccccc3)cc2/C=C/C(=O)O)cc1[N+](=O)[O-]	?	23.1µM*	8.4%	9.7	8.7%	?
CC1CCN(C(=O)Cn2c(=O)n(Cc3ccc4c(c3)OCO4)c(=O)c3ccccc32)CC1	?	?	2.3%	-29.0	-0.1%	-3.3
CCc1cccc(CC)c1NC(=O)C1SC(=Nc2ccccc2C)C(c2nc3ccccc3s2)=C1N (configuration not stated)	?	23.1µM*	10.1%	6.0	0.0%	0.0
O=C(c1ccc(C(F)(F)F)cc1)N1CCC(=O)N([C@H](COCc2ccc(C(F)(F)F)cc2)Cc2ccccc2)CC1	23.1µM*	?	4.1%[96 µM]	0.0	.	.
Cc1ncc([N+](=O)[O-])n1CC(=O)N/N=C/c1ccc(F)cc1	-1.3%	20.7%	0.0%	0.0	21.2%	5.6
CCOC(=O)C1=C(CSCC(=O)OC)NC(=O)NC1c1cc(C)ccc1C (configuration not stated)	-12.3%	-13.7%	4.7%	-14.9	8.1%	-3.7
CCN(CC)S(=O)(=O)c1cccc(C(=O)c2c(C)cc3ccccn23)c1	?	20.6µM*	5.5%	0.5	?	13.1

Screening data deposited in PubChem BioAssay by National Center for Advancing Translational Sciences (NCATS).
